{"source": "PubChem BioAssay", "note": "Calls of active or inactive are those of the source. The rule behind the calls is not given here."}
{"test_system": "Botulinum neurotoxin type F light chain protease (Clostridium botulinum)", "assay": "Clostridium botulinum type F light chain protease inhibitors, microsphere substrate cleavage, validation (AID 588459)", "conditions": "multiplex microsphere protease substrate cleavage assay, flow cytometry; at 10 µM; active compounds read high"}
{"smiles": "COc1ccc2c(c1)c(=O)oc1cc3occ(C(C)(C)C)c3cc12", "inhibition": "1.2% (inactive)"}
{"smiles": "CCOc1ccc(CCn2c(-c3ccco3)nc3ccccc3c2=O)cc1OCC", "inhibition": "3.5% (inactive)"}
{"smiles": "CCOC(=O)c1oc2cc(OCC(N)=O)ccc2c(=O)c1-c1ccc(OC)c(OC)c1", "inhibition": "-3.1% (inactive)"}
{"smiles": "Cc1cccc(Nc2ncccc2C(=O)O)c1C", "inhibition": "-2.7% (inactive)"}
{"smiles": "CO[C@@]1(NC(=O)Cc2cccs2)C(=O)N2C(C(=O)O)=C(COC(N)=O)CS[C@@H]21", "inhibition": "-1.9% (inactive)"}
{"smiles": "CCNC(=S)N1CCN(CCN2C(=O)c3cccc4cccc(c34)C2=O)CC1", "inhibition": "5.8% (inactive)"}
{"smiles": "NC12CC3CC(C1)CC(O)(C3)C2", "inhibition": "4.4% (inactive)"}
{"smiles": "NC(N)=N/N=C/c1ccc(OS(=O)(=O)c2ccccc2)cc1", "inhibition": "-5.1% (inactive)"}
{"smiles": "CC(C)(Oc1ccc(CCNC(=O)c2ccc(Cl)cc2)cc1)C(=O)O", "inhibition": "-1.2% (inactive)"}
{"smiles": "COc1ccc(C(=O)NCc2cccnc2)cc1", "inhibition": "-1.8% (inactive)"}
{"smiles": "N/C(=N\\OC(=O)CCCOc1ccc(Cl)cc1Cl)c1ccncc1", "inhibition": "3.7% (inactive)"}
{"smiles": "CC1(C)CC(=O)C(C2=NC(C)(C)Cc3ccccc32)=C(O)C1", "inhibition": "0% (inactive)"}
{"smiles": "CN(C)CC/C=C1\\c2ccccc2Sc2ccc(Cl)cc21", "inhibition": "-9.1% (inactive)"}
{"smiles": "COc1ccc(CN(C)CCc2ccccn2)cc1OC", "inhibition": "-2.7% (inactive)"}
{"smiles": "O=c1oc2c(CN3CCN(CCO)CC3)c(O)ccc2cc1-c1ccccn1", "inhibition": "-0.2% (inactive)"}
{"smiles": "CC(C)CN(C)Cc1c(C(=O)N2CCc3ccccc3C2)nc2ccc(Cl)cn12", "inhibition": "2.4% (inactive)"}
{"smiles": "CC[N+]1(CC)CC2=Cc3ccccc3CC2C1", "note": "(configuration not stated)", "inhibition": "-1.1% (inactive)"}
